This note sets out measurements from article PMC7862700, “An all-to-all approach to the identification of sequence-specific readers for epigenetic DNA modifications on cytosine”.

Holding throughout (experiment): DAPPL (digital affinity profiling via proximity ligation, sequencing); 10 mM Tris-HCl pH 7.5, 50 mM NaCl, 1 mM DTT, 4% glycerol, room temperature, 30 min; GST-TFs on glutathione beads, 16-mer random dsDNA library, 0.1% formaldehyde crosslink after washing; high values mean tight binding
What all share (details): protein: recombinant; tags: N-terminal GST; dsDNA, one strand shown

One experiment deals with T1, FLI1 (Homo sapiens, UniProt Q01543 1-452).
T1 sequence: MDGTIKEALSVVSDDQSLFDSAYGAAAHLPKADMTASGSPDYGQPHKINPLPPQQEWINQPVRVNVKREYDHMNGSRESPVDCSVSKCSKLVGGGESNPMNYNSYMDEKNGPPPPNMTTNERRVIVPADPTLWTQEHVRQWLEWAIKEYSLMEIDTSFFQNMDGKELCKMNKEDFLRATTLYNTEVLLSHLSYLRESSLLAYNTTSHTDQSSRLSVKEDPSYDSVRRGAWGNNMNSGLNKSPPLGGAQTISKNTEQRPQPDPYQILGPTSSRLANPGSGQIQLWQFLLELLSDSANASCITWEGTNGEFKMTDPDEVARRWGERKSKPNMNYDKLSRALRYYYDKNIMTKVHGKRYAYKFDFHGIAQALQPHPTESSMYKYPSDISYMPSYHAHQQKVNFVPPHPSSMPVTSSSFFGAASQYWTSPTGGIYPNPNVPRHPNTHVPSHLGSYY
The essentials: (§1)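 Sequencing on an Illumina NextSeq500 followed washing, crosslinking with 0.1% formaldehyde, proximity ligation (BsaI/T4 ligase, 1 h, 37 °C) and PCR amplification of pools that had been incubated for 30 min at room temperature with 200 nmole of a random double-stranded 16-mer DNA library in Tris/NaCl/DTT/glycerol buffer. Each pool held DNA-barcoded human transcription factors, expressed in yeast as GST fusions and captured on glutathione beads, plus a tag-only sample. Binding signal is a hexamer's read frequency for a factor divided by its frequency in the tag-only sample.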

For the next experiment, the target named is T2, ELK1 (Homo sapiens, UniProt P19419 1-428).
T2 sequence: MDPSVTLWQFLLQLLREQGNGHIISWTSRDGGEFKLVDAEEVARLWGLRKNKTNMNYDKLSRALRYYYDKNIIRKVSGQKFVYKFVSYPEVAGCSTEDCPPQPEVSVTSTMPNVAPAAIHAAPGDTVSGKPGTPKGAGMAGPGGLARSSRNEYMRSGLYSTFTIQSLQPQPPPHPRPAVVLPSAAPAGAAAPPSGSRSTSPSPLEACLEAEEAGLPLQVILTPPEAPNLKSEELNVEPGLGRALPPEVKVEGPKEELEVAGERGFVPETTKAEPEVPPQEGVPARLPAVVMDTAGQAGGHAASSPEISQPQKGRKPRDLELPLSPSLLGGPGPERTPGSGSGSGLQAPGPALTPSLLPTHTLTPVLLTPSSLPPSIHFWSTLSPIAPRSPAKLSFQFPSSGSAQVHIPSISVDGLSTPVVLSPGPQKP
An outline of the steps:
as §1

A further experiment addresses T3, GABPA (Homo sapiens, UniProt Q06546 1-454).
T3 sequence: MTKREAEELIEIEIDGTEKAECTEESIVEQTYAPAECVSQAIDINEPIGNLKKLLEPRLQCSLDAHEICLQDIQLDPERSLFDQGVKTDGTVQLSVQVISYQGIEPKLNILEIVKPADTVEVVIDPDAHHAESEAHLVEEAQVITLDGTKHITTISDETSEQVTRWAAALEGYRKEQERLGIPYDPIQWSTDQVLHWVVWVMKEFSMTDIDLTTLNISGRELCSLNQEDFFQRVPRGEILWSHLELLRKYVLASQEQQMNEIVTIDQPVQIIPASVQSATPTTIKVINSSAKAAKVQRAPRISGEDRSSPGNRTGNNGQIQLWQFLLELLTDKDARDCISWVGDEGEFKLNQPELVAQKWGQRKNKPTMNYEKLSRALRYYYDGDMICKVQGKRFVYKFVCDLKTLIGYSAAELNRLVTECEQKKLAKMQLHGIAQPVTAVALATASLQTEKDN
An outline of the steps:
as §1

In the next experiment the target is T4, ERG (Homo sapiens, UniProt P11308 1-479).
T4 sequence: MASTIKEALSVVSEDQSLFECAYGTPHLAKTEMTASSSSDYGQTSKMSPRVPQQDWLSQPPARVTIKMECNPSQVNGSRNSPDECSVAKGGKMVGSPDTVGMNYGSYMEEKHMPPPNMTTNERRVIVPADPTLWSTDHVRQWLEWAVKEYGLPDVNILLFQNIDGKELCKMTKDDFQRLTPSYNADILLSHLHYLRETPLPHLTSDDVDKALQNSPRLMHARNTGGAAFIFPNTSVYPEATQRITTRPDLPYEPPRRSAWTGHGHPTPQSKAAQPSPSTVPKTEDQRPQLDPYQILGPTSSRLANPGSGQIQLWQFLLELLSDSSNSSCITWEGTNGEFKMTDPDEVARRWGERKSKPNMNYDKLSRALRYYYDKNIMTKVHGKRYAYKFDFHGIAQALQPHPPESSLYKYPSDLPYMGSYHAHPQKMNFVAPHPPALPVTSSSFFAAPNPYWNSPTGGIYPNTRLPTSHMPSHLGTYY
An outline of the steps: as §1

The target in a further experiment is ELF1 (Homo sapiens, UniProt P32519 1-619). An outline of the steps:
as §1

The target of a further experiment is SPI1 (Homo sapiens, UniProt P17947 1-270). An outline of the steps: as §1
A further experiment has as its target SPIB (Homo sapiens, UniProt Q01892 1-262). The essentials:
as §1

The target in a further experiment is T5, ELK3 (Homo sapiens, UniProt P41970 1-407).
T5 sequence: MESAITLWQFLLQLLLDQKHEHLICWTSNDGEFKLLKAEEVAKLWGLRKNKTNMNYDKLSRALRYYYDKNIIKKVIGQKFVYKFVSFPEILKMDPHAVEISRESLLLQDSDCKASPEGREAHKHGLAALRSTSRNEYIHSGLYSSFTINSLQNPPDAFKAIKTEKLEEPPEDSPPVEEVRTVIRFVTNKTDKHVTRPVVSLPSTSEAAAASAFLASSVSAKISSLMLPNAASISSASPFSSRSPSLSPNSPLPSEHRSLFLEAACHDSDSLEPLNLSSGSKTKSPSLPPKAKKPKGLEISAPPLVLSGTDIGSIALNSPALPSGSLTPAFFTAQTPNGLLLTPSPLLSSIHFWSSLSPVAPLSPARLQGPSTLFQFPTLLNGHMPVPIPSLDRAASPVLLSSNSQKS
The essentials:
as §1

Another experiment concerns the target T6, FEV (Homo sapiens, UniProt Q99581 1-238).
T6 sequence: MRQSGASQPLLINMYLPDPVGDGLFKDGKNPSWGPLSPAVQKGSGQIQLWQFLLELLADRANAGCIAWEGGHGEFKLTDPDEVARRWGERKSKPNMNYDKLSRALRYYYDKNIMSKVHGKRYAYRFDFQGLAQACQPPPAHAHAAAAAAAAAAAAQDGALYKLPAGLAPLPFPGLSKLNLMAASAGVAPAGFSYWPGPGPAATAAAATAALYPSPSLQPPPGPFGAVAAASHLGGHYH
The essentials: as §1

A further experiment has as its target ETV5 (Homo sapiens, UniProt P41161 1-510). The essentials:
as §1

Another experiment has as its target T7, SPIC (Homo sapiens, UniProt Q8N5J4 1-248).
T7 sequence: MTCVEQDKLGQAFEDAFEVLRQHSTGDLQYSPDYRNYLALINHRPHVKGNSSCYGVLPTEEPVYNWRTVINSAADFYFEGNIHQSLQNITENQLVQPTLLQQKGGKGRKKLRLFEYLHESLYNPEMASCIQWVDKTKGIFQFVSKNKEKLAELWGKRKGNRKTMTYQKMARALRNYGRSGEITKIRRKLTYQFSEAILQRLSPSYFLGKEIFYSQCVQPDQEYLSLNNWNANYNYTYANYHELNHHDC
An outline of the steps:
as §1

For a further experiment, the target named is ELF4 (Homo sapiens, UniProt Q99607 1-663). The essentials:
as §1

The target of a further experiment is T8, ELK4 (Homo sapiens, UniProt P28324-2 1-405).
T8 sequence: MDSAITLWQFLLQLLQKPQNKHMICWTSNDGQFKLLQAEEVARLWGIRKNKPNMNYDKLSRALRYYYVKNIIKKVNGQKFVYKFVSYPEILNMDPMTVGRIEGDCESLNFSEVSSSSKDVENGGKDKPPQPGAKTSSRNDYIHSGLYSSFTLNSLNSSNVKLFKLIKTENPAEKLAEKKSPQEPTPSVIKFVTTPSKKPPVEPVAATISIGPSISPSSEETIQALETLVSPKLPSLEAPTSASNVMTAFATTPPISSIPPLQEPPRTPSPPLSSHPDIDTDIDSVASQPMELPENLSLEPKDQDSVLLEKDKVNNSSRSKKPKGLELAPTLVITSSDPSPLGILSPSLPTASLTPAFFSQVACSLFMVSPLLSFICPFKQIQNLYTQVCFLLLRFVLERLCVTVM
The essentials:
as §1

For the next experiment, the target named is T9, ETV2 (Homo sapiens, UniProt O00321 1-342).
T9 sequence: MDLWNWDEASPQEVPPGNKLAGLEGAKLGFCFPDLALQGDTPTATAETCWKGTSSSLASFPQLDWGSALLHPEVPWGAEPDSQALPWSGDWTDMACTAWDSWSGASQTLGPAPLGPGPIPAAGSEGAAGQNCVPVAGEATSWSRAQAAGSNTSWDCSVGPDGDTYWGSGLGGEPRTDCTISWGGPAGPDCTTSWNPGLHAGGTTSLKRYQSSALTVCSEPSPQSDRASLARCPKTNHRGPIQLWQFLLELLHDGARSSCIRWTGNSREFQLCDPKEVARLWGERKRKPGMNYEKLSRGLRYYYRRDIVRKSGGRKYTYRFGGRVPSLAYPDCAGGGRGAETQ
An outline of the steps: as §1

In another experiment the target is T10, ELF3 (Homo sapiens, UniProt P78545 1-371).
T10 sequence: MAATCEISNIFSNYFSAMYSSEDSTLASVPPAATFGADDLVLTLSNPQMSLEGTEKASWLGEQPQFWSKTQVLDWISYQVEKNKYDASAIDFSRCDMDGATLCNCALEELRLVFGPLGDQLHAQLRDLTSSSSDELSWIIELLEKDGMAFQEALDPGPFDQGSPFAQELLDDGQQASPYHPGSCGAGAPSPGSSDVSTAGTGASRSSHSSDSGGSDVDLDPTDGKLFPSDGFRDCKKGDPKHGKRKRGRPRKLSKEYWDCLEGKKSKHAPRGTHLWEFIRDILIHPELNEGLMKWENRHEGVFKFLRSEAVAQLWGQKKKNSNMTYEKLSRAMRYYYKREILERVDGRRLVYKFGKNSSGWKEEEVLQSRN
An outline of the steps:
as §1

In a further experiment the target is ETV1 (Homo sapiens, UniProt P50549 1-477). An outline of the steps: as §1
Sequence of ETV1 (P50549 whole entry): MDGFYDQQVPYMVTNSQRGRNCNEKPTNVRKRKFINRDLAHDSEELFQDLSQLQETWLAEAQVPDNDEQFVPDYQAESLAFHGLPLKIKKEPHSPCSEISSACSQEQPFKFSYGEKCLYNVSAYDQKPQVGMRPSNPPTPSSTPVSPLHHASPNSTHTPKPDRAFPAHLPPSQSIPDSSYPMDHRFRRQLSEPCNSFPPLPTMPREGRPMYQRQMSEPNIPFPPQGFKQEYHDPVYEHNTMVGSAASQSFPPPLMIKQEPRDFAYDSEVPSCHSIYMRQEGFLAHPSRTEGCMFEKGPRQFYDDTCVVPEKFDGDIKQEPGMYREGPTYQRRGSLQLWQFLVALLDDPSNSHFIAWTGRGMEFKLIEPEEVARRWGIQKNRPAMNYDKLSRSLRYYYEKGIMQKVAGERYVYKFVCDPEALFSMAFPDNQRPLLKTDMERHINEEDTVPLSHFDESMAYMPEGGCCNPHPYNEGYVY
The target of another experiment is T11, EHF (Homo sapiens, UniProt Q9NZC4 1-300).
T11 sequence: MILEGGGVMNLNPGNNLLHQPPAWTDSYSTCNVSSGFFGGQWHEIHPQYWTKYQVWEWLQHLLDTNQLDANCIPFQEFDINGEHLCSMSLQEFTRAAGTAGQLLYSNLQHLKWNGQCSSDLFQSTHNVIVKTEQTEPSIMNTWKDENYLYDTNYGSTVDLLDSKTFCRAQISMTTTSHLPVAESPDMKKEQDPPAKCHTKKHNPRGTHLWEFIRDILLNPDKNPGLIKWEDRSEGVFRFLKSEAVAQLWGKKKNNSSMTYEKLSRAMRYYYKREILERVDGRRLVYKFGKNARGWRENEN
The essentials:
as §1

Sequence of ELF4 (Q99607 whole entry): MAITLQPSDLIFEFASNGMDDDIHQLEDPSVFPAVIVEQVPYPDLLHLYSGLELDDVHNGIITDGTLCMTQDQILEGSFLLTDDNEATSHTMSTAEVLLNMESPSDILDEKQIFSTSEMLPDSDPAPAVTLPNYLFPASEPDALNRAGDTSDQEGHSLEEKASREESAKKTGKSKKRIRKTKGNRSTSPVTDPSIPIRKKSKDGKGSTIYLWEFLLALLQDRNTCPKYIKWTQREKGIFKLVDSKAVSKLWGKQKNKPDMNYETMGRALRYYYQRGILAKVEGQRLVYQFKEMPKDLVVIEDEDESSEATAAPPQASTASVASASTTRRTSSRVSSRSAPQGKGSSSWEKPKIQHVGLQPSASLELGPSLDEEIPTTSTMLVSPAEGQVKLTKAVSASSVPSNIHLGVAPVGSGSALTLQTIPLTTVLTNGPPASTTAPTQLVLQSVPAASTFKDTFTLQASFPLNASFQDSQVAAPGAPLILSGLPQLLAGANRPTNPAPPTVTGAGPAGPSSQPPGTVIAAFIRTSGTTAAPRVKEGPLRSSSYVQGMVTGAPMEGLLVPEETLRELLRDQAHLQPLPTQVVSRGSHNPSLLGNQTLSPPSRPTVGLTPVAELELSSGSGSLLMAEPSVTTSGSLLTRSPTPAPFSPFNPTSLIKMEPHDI
Sequence of ELF1 (P32519 whole entry): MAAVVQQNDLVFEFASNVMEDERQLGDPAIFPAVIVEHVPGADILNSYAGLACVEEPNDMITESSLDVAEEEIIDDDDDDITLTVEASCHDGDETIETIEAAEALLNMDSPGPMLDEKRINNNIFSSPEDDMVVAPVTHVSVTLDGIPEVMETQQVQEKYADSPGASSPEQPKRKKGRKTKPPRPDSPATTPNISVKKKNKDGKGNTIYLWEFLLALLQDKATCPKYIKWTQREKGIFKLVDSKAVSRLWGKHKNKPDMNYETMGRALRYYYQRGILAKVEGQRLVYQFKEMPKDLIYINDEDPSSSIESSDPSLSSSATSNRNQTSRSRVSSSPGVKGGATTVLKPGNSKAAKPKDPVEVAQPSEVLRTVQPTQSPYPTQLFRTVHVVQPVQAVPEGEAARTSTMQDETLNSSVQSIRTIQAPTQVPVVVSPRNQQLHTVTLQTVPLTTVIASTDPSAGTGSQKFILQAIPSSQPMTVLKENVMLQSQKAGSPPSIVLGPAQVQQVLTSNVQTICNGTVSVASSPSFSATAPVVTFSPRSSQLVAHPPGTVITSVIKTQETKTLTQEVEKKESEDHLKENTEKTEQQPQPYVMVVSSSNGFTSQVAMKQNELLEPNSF
Sequence of ETV5 (P41161 whole entry): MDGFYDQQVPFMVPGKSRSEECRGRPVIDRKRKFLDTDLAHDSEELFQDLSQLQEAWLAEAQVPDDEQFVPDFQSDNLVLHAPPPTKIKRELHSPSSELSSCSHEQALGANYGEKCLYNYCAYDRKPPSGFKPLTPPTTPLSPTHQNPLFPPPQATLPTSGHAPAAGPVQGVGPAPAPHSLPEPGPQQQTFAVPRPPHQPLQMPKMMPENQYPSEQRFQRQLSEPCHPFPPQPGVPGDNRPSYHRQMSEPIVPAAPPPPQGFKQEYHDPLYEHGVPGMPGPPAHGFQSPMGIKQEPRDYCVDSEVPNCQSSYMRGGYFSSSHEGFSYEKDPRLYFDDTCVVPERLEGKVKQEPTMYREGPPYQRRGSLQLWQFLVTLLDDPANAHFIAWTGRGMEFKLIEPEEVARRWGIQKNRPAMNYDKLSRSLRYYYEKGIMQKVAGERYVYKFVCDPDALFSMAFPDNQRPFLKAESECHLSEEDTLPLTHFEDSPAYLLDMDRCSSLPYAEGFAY
Sequence of SPIB (Q01892 whole entry): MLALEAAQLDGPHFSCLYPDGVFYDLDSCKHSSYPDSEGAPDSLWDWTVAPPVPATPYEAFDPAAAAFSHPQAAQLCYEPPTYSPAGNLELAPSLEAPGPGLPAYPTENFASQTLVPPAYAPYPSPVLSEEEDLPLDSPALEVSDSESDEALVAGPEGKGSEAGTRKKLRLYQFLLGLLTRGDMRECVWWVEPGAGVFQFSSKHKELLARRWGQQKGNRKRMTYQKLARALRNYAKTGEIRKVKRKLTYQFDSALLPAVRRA

For the sequence CAATCA, the binding signal was 1.11 fold enrichment (6-mer frequency, TF over GST control) in the experiment with FLI1; 1.11 fold enrichment (6-mer frequency, TF over GST control) with ELK1; 1.24 fold enrichment (6-mer frequency, TF over GST control) in the experiment with GABPA; 1.14 fold enrichment (6-mer frequency, TF over GST control) in the experiment with ERG; 1.19 fold enrichment (6-mer frequency, TF over GST control) with ELF1; 1.08 fold enrichment (6-mer frequency, TF over GST control) with SPI1. Besides, the binding signal with SPIB was 1.1 fold enrichment (6-mer frequency, TF over GST control); with ELK3, 1.05 fold enrichment (6-mer frequency, TF over GST control); with FEV it was 1.11 fold enrichment (6-mer frequency, TF over GST control); in the experiment with ETV5 it was 1.15 fold enrichment (6-mer frequency, TF over GST control); with SPIC, 1.19 fold enrichment (6-mer frequency, TF over GST control); with ELF4 it was 1.16 fold enrichment (6-mer frequency, TF over GST control). Further, the binding signal is 1.04 fold enrichment (6-mer frequency, TF over GST control) in the experiment with ELK4; 1.15 fold enrichment (6-mer frequency, TF over GST control) with ETV2; 1.12 fold enrichment (6-mer frequency, TF over GST control) with ELF3; 1.13 fold enrichment (6-mer frequency, TF over GST control) with ETV1.
On to GTCACT, for which the binding signal was 1.1 fold enrichment (6-mer frequency, TF over GST control) with FLI1; 1.07 fold enrichment (6-mer frequency, TF over GST control) with ELK1; 1.08 fold enrichment (6-mer frequency, TF over GST control) with GABPA; 1.13 fold enrichment (6-mer frequency, TF over GST control) with ERG; 1.1 fold enrichment (6-mer frequency, TF over GST control) with ELF1; 1.15 fold enrichment (6-mer frequency, TF over GST control) in the experiment with EHF. Also, the binding signal with SPI1 was 1.19 fold enrichment (6-mer frequency, TF over GST control); with SPIB, 1.21 fold enrichment (6-mer frequency, TF over GST control); with ELK3, 1.06 fold enrichment (6-mer frequency, TF over GST control); in the experiment with FEV, 1.18 fold enrichment (6-mer frequency, TF over GST control); with ETV5 it was 1.14 fold enrichment (6-mer frequency, TF over GST control); in the experiment with SPIC it was 1.01 fold enrichment (6-mer frequency, TF over GST control). Moreover, the binding signal was 1.09 fold enrichment (6-mer frequency, TF over GST control) with ELF4; 1.07 fold enrichment (6-mer frequency, TF over GST control) with ELK4; 1.14 fold enrichment (6-mer frequency, TF over GST control) in the experiment with ETV2; 1.26 fold enrichment (6-mer frequency, TF over GST control) with ELF3.
